# From PubChem
# Autofluor counter: compound fluorescence in toxin protease inhibitor counterscreen; AID 624483; compound autofluorescence counterscreen, microsphere flow cytometry; hits give high values; hit rate 3.1% among 360,000; fluorescence intensity (no concentration beside the values); in the data active = fluorescence intensity above about 16000; inconclusive = no clear call, values can overlap the other calls
# GDH-TPI counter: GDH-TPI coupling enzyme inhibitors, primary screen, artefact control for M. tuberculosis FBA inhibitor project, biochemical, absorbance, full deck. inhibition, % at 4.8 µM. hit rate 1.2% among 360,000. GDH-TPI coupled enzyme counterscreen, NADH absorbance. AID 588335, 2011; in the data active = inhibition above about 30%
# Anthrax LF inh2: Bacillus anthracis LF protease inhibitors, primary screen, biochemical, multiplex microsphere, MLPCN library; hit rate 0.12% among 360,000; inhibition, % at 10 µM; AID 588501, 2011; multiplex microsphere protease cleavage assay
# FBA Mtb inh: Mtb FBA enzyme inhibitors, primary screen, biochemical, fluorescence, strain H37Rv; purified M. tuberculosis FBA, fluorescence read-out; inhibition, % at 1 µM; hit rate 2.3% among 360,000; in the data active = inhibition above about 27%
# Target sequence (P9WQA3 whole entry, looked up): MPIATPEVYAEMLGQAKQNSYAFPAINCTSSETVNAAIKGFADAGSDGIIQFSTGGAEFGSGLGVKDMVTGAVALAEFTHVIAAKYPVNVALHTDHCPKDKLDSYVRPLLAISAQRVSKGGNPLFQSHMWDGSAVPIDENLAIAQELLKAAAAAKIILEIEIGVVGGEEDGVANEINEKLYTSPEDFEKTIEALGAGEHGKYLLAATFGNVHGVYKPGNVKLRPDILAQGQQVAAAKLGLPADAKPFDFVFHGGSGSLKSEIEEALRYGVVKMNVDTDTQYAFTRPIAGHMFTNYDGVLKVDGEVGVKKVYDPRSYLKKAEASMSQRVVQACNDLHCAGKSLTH
# BoNT F protease: BoNT/F light chain protease inhibitors, primary screen, biochemical, flow cytometry, MLPCN library; Botulinum neurotoxin type F light chain protease (Clostridium botulinum); Multiplex microsphere protease cleavage assay; inhibition, % at 10 µM; hit rate 0.22% among 360,000; AID 588497, 2011; in the data active = inhibition above about 35%, passing the limit was not always enough; inconclusive = no clear call, values can overlap the other calls
# BoNT A protease: BoNT/A light chain protease inhibitors, primary screen, biochemical, flow cytometry, MLPCN library; multiplex microsphere protease substrate cleavage; inhibition, % at 10 µM; hit rate 0.17% among 360,000
# Numbers stand for hits; . = inactive; ? = inconclusive; + = active, no number. This is a sample that favours compounds with a hit; in the whole collection about 6.7% have one here. Rule as the data show it, unless noted: active = inhibition above about 30%; inconclusive = no clear call, values can overlap the other calls; inactive = below that.
SMILES,Autofluor counter,GDH-TPI counter,Anthrax LF inh2,FBA Mtb inh,BoNT F protease,BoNT A protease
O=C(Nc1ccon1)c1ccc(Cl)s1,17115,.,.,.,.,?
CC(C)CC(=O)NC1(C(F)(F)F)C(=O)N(Cc2ccccc2)C2=C1C(=O)CC(C)(C)C2 (stereo unspecified),21893,.,.,.,.,.
O=C(Nc1ccc(-c2nc3ccccc3s2)cc1)c1cc(-n2cnnc2)ccc1Cl,.,.,.,.,.,.
O=C(NCC1CCCO1)c1cccs1 (stereo unspecified),17278,.,.,.,.,?
Cc1ccc(CN(C(=O)c2csnn2)C(C(=O)NC2CCCC2)c2ccco2)cc1 (stereo unspecified),.,.,.,.,.,.
C/C(=N\NC(=O)C(C)Oc1ccc([N+](=O)[O-])cc1)c1ccccn1 (stereo unspecified),24747,.,.,.,.,?
COc1ccccc1/C=C/C=N/NC(=O)c1cc(-c2ccc(C)o2)[nH]n1,.,44,.,.,?,?
COc1ccc(C2CC(=O)N3C(=C2C#N)SCC3(O)c2ccccc2)cc1 (stereo unspecified),19377,.,.,.,.,.
COC(=O)c1cnn(-c2ccc(F)cc2F)c1/C=N/NC(N)=S,?,36,.,.,?,.
O=C(NCCc1cccc(F)c1)C1CCC(=O)N(C2CCCCCC2)C1 (stereo unspecified),.,.,.,.,.,.
O=C(Cn1nnc(-c2ccc(S(=O)(=O)N3CCCC3)cc2)n1)NCC1CCCO1 (stereo unspecified),22963,.,.,.,.,.
O=C(OCCN1C(=O)c2cccc3c(N4CCOCC4)ccc(c23)C1=O)c1ccc(Cl)cc1,.,.,.,.,.,34
O=C(NCCOc1ccccc1)C(=O)c1c[nH]c2ccccc12,.,.,.,.,.,.
Nc1cc(C(=O)OCC(=O)NCC2CCCO2)ccc1Cl (stereo unspecified),.,.,.,.,.,.
Cn1c(=O)c2cc(NC(=O)CCc3ccccc3)ccc2n1Cc1cccc(C(F)(F)F)c1,.,.,.,127,.,.
N=c1c(S(=O)(=O)c2ccc(Cl)cc2)cc2c(=O)n3ccccc3nc2n1CCN1CCOCC1,21495,.,.,+,.,.
CCCCN(CC)C(=O)c1cc2c(=O)[nH]c3ccc(C)cc3c2s1,.,.,.,.,.,.
Cc1ccc(OCC(=O)Nc2ccc(N3CCN(C(=O)c4ccco4)CC3)cc2)cc1C,.,.,.,.,.,.
CC1CCN(C(=O)CSc2nnc(CN3CCOCC3)n2-c2ccccc2)CC1,21833,.,.,.,.,.
COc1ccc(-c2nnc(SCc3c(C)noc3C)n2N)cc1OC,19531,.,.,.,.,.
Cc1ccccc1-c1cccc(CN2CCN(C)C(CCO)C2)c1 (stereo unspecified),.,.,.,.,?,.
O=C(CC1(O)C(=O)Nc2ccccc21)c1ccc2c(c1)OCO2 (stereo unspecified),.,.,.,.,.,.
Cc1ccc2[nH]c(=O)c(N3CCOCC3)c(-c3ccccc3)c2c1,25661,.,.,.,.,?
COc1ccccc1-c1cc(C(=O)N/N=C/C=C/c2ccccc2[N+](=O)[O-])c2ccccc2n1,.,31,.,.,.,.
CCN(C(=O)COC(=O)CCCOc1ccccc1)c1c(N)n(Cc2ccccc2)c(=O)[nH]c1=O,?,.,.,.,.,.
SMILES,Autofluor counter,GDH-TPI counter,Anthrax LF inh2,FBA Mtb inh,BoNT F protease,BoNT A protease
O=c1c2ccccc2nc(/C=C/c2ccc(Br)cc2)n1CCO,.,35.4,.,.,.,.
CC(C)C(CCNC(=O)CN1C(=O)c2ccccc2C1=O)c1ccco1 (stereo unspecified),.,.,.,.,.,.
CCCC(=O)C1=C(O)C(C(=O)OC)C(C)(C)CC1=Nc1ccc(N)cc1 (stereo unspecified),21083,.,.,.,.,.
COCCCNC(=O)COc1cc2c(c3oc(=O)c(C)c(C)c13)CCC(C)(C)O2,.,.,.,+,.,.
COc1ccc(OCCn2cc(/C(N)=N/O)c3ccccc32)cc1,.,.,.,.,.,.
COc1ccccc1-c1ccc(C(=O)O)o1,.,.,.,131.1,.,.
Cc1cc(C(=O)N2CCN(c3ccc(C(F)(F)F)cn3)CC2)c(C)o1,.,.,.,.,?,.
COCCCn1c(=N)c(C(=O)NCc2ccc3c(c2)OCO3)cc2c(=O)n3ccccc3nc21,22332,.,.,.,.,.
CC(C)(C)c1ccc(-c2nnc(SCC(=O)O)n2N)cc1,22213,.,.,.,.,.
Cc1oc(-c2ccccc2F)nc1CN1CCC(C(=O)NCc2cccnc2)CC1,20391,.,.,.,.,.
COc1cccc2cc(C(=O)NCc3ccc(F)cc3)c(=N)oc12,.,.,.,.,.,.
Cc1ccccc1NS(=O)(=O)c1cc(C(=O)N2CCc3ccccc3C2)ccc1C,25113,.,.,.,.,?
Cc1cc(Nc2ccc(Cl)cc2)n2ncnc2n1,.,.,.,.,?,.
Cc1c(CC(=O)NCC(=O)NCC(=O)O)c(=O)oc2cc3c(cc12)CCC(C)(C)O3,.,.,.,194.0,.,.
COCCNC(=O)Nc1ccc2c(c1)N(C)C(=O)c1ccccc1S2,.,.,.,.,.,.
COc1cccc(C2C3=C(CC(C)(C)CC3=O)Nc3cc4c(cc32)OCO4)c1 (stereo unspecified),.,.,.,.,.,.
Cc1ccccc1CN1CCN(Cc2cc(=O)c3ccccc3[nH]2)CC1CCO (stereo unspecified),.,.,.,.,.,.
CC(C)N(C)C1CCN(C(=O)Nc2ccc(Cl)cc2)CC1,23132,.,.,.,.,.
COc1cc(/C=N/N=C2/NC(=O)C(c3ccccc3)S2)ccc1O (stereo unspecified),.,54,.,.,.,.
CC(C)(C)NC(=O)COc1ccc(-c2ccccc2)cc1,17169,.,.,.,.,.
COc1ccc(-c2nc(CS(=O)CC(=O)NC3CCCCC3)c(C)o2)cc1OC (stereo unspecified),.,.,.,.,.,.
Cc1cc(-n2c(SCC(=O)Nc3ccc(Br)cc3)nc3n[nH]c(C)c3c2=N)ccc1Cl,.,.,.,.,.,.
O=C(NCCNc1ccnc2cc(Cl)ccc12)c1ccccc1F,.,42.9,.,.,.,.
CCCCN(C(=O)c1ccc2c(c1)S(=O)(=O)N=C1CCCCCN12)c1c(N)n(CC(C)C)c(=O)[nH]c1=O,.,.,.,.,.,.
Cc1cc(Cl)c2oc(C(=O)N3CCN(C4CCS(=O)(=O)C4)CC3)c(C)c2c1 (stereo unspecified),.,.,.,.,.,.
Cc1ccc(C(=O)CCC2CCCCC2=O)cc1 (stereo unspecified),19947,.,.,.,.,?
CCCCOCC1CC(CC#CCN2CCCCC2)C(=O)O1 (stereo unspecified),.,.,.,.,.,.
O=S1(=O)CC/C(=N/Nc2ccccn2)c2cc(F)ccc21,.,33,.,.,.,.
